A selection: hits, their analogues and other compounds. The true share with any hit is near 19%.
TDP1 cell CPT – qHTS for Inhibitors of human tyrosyl-DNA phosphodiesterase 1 (TDP1): qHTS in cells in presence of CPT; chicken DT40 Tdp1-/-;hTDP1 cells + 20 nM CPT, ATP luminescence, 48 h; Potency, µM (titrated, usually from 46.2 µM), usual class: inhibitors; hit rate 12% among 420,000; AID 686979, 2013; also: nearly all actives have a fitted effect of over 55% in size
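Chicken DT40 Tdp1-/- cells stably complemented with human TDP1 were seeded at 400 cells/well in medium containing 20 nM camptothecin, exposed to pin-transferred compounds, and grown at 37 °C for at least 48 hr. Viability was read as ATP luminescence.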
HT1080NT lethal – qHTS for induction of synthetic lethality in tumor cells producing 2HG: qHTS for the HT-1080-NT fibrosarcoma cell line; HT-1080-NT fibrosarcoma viability, CellTiter-Glo ATP luminescence, 48 h; Potency, µM (doses to about 46.1 µM), most hits filed as cytotoxic; hit rate 1.6% among 360,000; AID 686970, 2013;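 also: NT is the 2HG producing partner of a matched IDH1 knockdown line; nearly all actives have a fitted effect of over 55% in size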
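Viability of the 2HG-overproducing fibrosarcoma line after 48 hours of compound exposure at 37 degrees C was determined by luminescence with CellTiter-Glo, and concentration-effect curves were then fitted and categorized.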
IL-1B inflam inh – qHTS for Inhibitors of Inflammasome Signaling: IL-1-beta AlphaLISA Primary Screen | THP-1 LPS/ATP IL-1B secretion, AlphaLISA, 16 h; stronger effect = lower value | activity change, % at 57.5 µM | hit rate 4.7% among 360,000 | AID 743279, 2014; in the data active = activity change below about -50%; inconclusive = mostly about -30% to -49%
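Secreted IL-1B measured by AlphaLISA bead assay after 16 h compound exposure of THP-1 cells; compounds (final up to 57.5 uM) added 1 h before LPS (250 ng/mL) and ATP (1.25 mM) stimulation; lower signal means less secretion.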
DT40 TDP1 no CPT – qHTS for Inhibitors of human tyrosyl-DNA phosphodiesterase 1 (TDP1): qHTS in cells in absence of CPT | DT40 Tdp1-/- hTDP1 cells, no CPT, ATP luminescence, 48 h | Potency, µM (titrated, usually from 46.2 µM), hits mostly inhibitors | hit rate 15% among 420,000; also: nearly all actives have a fitted effect of over 55% in size
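Stably hTDP1-transfected Tdp1-null chicken DT40 cells were treated with library compounds minus camptothecin and grown for at least 48 hr at 37 °C, after which cellular ATP was quantified by luminescence.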
HT1080 IDH1KD tx – qHTS for induction of synthetic lethality in tumor cells producing 2HG: qHTS for the HT-1080-IDH1KD cell line; hit rate 2% among 360,000; AID 686971, 2013; HT-1080 IDH1 knockdown viability, ATP luminescence, 48 h; Potency, µM (doses to about 46.1 µM), hits mostly cytotoxic
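Knockdown cells (IDH1KD HT-1080) received compounds 2 h after plating at 750 cells/well and were kept 48 h at 37 °C in 5% FBS RPMI. A CellTiter-Glo luminescence read gave % activity for curve fitting.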
Numbers stand for hits; . = inactive; ? = inconclusive; / = no result shown. Unless noted, calls follow the shape of the dose curve; as a rule, active = well fitted curve in the direction sought with a large enough effect; inconclusive = small, poorly fitted or top-dose-only effect, or another doubt; inactive = no such curve, though single readings can be large; an effect the other way counts as inactive or inconclusive.

SMILES | TDP1 cell CPT | HT1080NT lethal | IL-1B inflam inh | DT40 TDP1 no CPT | HT1080 IDH1KD tx
CCOc1ccccc1NC(=S)NCc1ccccc1 | 10µM | ? | . | ? | .
CCCCCCCSc1nnc(N)s1 | . | . | / | . | .
O=C1Nc2cc(C(=O)NCCCN3CCCC3)ccc2S/C1=C/c1cccc(Cl)c1 | 6.5µM | . | . | ? | ?
COc1cc2cc(C(c3nnnn3C3CCCC3)N3CCc4ccccc43)c(=O)[nH]c2cc1OC (configuration not stated) | ? | . | . | ? | .
CC12CC3CC1C(C(=O)O2)C3C(=O)O (configuration not stated) | . | . | . | . | .
CCOC(=O)c1c(NC(=O)CSc2cn(CCNC(=O)c3ccccc3OC)c3ccccc23)sc2c1CCCC2 | ? | / | / | 23µM | /
COc1cc(NC(=O)Nc2cccc(C(C)=O)c2)cc(OC)c1OC | . | ? | . | . | .
CC1(Cc2cc(Cl)ccc2C(F)(F)F)C(=O)Nc2ccc(S(=O)(=O)NC3CCCCC3)cc21 (configuration not stated) | 26µM | ? | . | ? | ?
C[C@H](CO)N1C[C@H](C)[C@@H](CN(C)C(=O)Nc2ccc(C(F)(F)F)cc2)Oc2c(NC(=O)Cc3ccccc3)cccc2C1=O | . | . | ? | . | .
CCCCCCCc1c(O)nc(SCCN(C)C)[nH]c1=O | . | . | -51.0 | . | .
CC(C)(C)C(=O)N1CCN(c2nc3c(F)cccc3s2)CC1 | 16.4µM | / | / | 16.4µM | /
CCOC(=O)N1CCC(NC(=O)c2cnn(-c3ccc(C)cc3)c2-n2cccc2)CC1 | ? | / | / | 26µM | /
O=C1N/C(=C\c2ccc(O)cc2)C(=O)c2ccccc21 | 3.2µM | ? | . | 7.1µM | 18µM
CN(Cc1ccccc1)c1ccc2nnc(-c3ccccc3)n2n1 | ? | . | . | ? | .
O=C(/C=C/c1ccccc1)Nc1cccc(S(=O)(=O)Nc2ccccc2F)c1 | 14.6µM | . | -54.0 | 14.6µM | .
CSCCC(N=C1NS(=O)(=O)c2ccccc21)C(=O)N1CCCC(C(N)=O)C1 (configuration not stated) | . | . | . | . | .
Cc1cccc(NC(=O)NCc2cccnc2)c1C | . | . | . | . | .
O=C(NC(=S)NNC(=O)c1ccccc1O)c1ccc(F)cc1 | ? | ? | . | ? | ?
O=C(O)CC(c1cccc2ccccc12)n1cccc1 (configuration not stated) | . | . | . | . | .
C=CCn1c(O)c(C2=c3ccccc3=NC2=O)s/c1=N/c1nccs1 | ? | . | . | ? | .
Cc1ccc(S(=O)(=O)N/N=C\c2cn(-c3ccccc3)nc2-c2ccccc2)cc1 | . | ? | . | . | .
CCOC(=O)C1=C(C)N=C2SC(C(=O)OC)=CC(=O)N2C1c1ccc(F)cc1 (configuration not stated) | ? | . | -61 | ? | .
O=[S@]1Oc2ccccc2-c2ccccc21 | ? | . | ? | 13µM | .
CC1(C)CC(=O)c2c(O)cc(OCC(=O)NCCc3ccc(S(N)(=O)=O)cc3)cc2O1 | . | . | . | . | .
Cc1cccc(NC(=S)NC2CCCC2)n1 | ? | . | . | ? | .
SMILES | TDP1 cell CPT | HT1080NT lethal | IL-1B inflam inh | DT40 TDP1 no CPT | HT1080 IDH1KD tx
COc1ccc(NC(=S)Nc2ccc(F)cc2)cc1 | ? | . | . | 26µM | .
Cc1nnc(C(C)C)n1C1C[C@H]2CC[C@@H](C1)N2CC[C@H](NC(=O)C1CCC(F)(F)CC1)c1ccccc1 (some centres not stated) | . | / | / | . | /
O=C(CCc1c[nH]c2ccccc12)NCCc1ccc(Cl)cc1 | . | . | ? | . | .
CCc1nnc(NC(=O)Cc2ccc(Br)cc2)s1 | . | . | . | . | .
COc1ccc(C2CC(c3ccccc3)=NN2c2ccc(/C=N/NC(=O)c3ccncc3)cc2)cc1 (configuration not stated) | ? | . | . | ? | .
COC(=O)Cn1c(=NC(=O)c2ccc(OC)cc2)sc2cc(OC)ccc21 | ? | . | . | 9.2µM | .
COC(=O)c1cc(CSc2nnc(-c3ccccc3)c(-c3ccccc3)n2)oc1C | 23.1µM | . | . | 20.6µM | .
CCOC(=O)c1cc(C)n(CCc2ccccc2)c1C | . | . | ? | . | .
O=C(/C(=C(\O)c1ccccc1)c1nc2ccccc2[nH]1)c1ccccc1 | . | . | ? | ? | .
CCC1CCCCN1C(=O)CSc1nnc(CNC(=O)c2cc(OC)c(OC)c(OC)c2)o1 (configuration not stated) | . | . | . | . | .
COc1ccc2c(c1)CCc1c-2n[nH]c1C(=O)NCCC(C)C | ? | . | -60.3 | ? | ?
N#C/C(=C\c1ccc(O)c([N+](=O)[O-])c1)c1nc2ccccc2s1 | 26µM | ? | . | 16µM | ?
Cc1c(NC(=O)COC(=O)c2ccccc2O)c(=O)n(-c2ccccc2)n1C | . | . | . | . | .
Nc1cc2c(cc1Br)-c1ccccc1C2=NO | 26µM | . | -105 | ? | .
N#Cc1ccc(CN(c2ccncc2)S(=O)(=O)c2ccccc2)cc1 | . | . | . | . | .
CN(Cc1ccccc1)C(=O)[C@@H]1CCCN1S(=O)(=O)c1ccc(Cl)cc1 | . | . | . | . | .
O=C(C[C@H]1C/C=C\C[C@H](NC(=O)OCC2c3ccccc3-c3ccccc32)C(=O)OC[C@@H]2CCCN2C1=O)N[C@H](CO)Cc1ccccc1 | 10µM | . | . | 9.2µM | .
CCOC(=O)C1CCN(c2ncnc3c2nnn3Cc2ccccc2Cl)CC1 | . | . | . | . | .
COC(=O)c1c(NC(=O)COc2ccc(Cl)cc2)sc2c1CC(C)(C)NC2(C)C | 2.91µM | . | -97.0 | 3.66µM | .
O=C(CCc1ccccc1)N1CCc2c([nH]c3ccccc23)C1c1ccc(Cl)cc1 (configuration not stated) | 16µM | / | / | 26µM | /
COCCn1ccc2c(OCC(=O)Nc3cc(OC)ccc3OC)cccc2c1=O | ? | . | . | 15µM | .
Cn1c(SCc2ccc(F)cc2Cl)nc2ccccc2c1=O | ? | . | . | 15µM | .
CC(C)=CC(=O)Nc1cccc(S(=O)(=O)NC2=NCCCCC2)c1 | . | . | . | . | .
CC(=O)c1c(C)[nH]c(C(=O)OCC(=O)N2CCc3ccccc3C2)c1C | 23.1µM | . | . | 16.4µM | .
O=C(CCc1ccccc1)NCCc1ccc(F)cc1 | . | . | . | . | .
CC(C)[C@H](NC(=O)c1ccccc1)C(=O)OCC(=O)/C=C1/N(C)c2ccccc2C1(C)C | 10.3µM | . | . | 8.2µM | .
Cn1c(SCC(=O)NCc2ccccc2)ncc(C(=O)Nc2ccccc2)c1=O | 12µM | . | . | ? | .

High-throughput results deposited in PubChem by National Center for Advancing Translational Sciences (NCATS).
